Screens: PubChem BioAssay, National Center for Advancing Translational Sciences (NCATS)
Shown are actives, neighbours in structure and some others; about 6% of the full set was active somewhere.
D1 ag: Allosteric Agonists of the Human D1 Dopamine Receptor: qHTS; D(1A) dopamine receptor (Homo sapiens), P21728; HEK293 T-REx D1 cells, calcium flux, agonist mode; activation, % at 2 µM; 360,000 compounds, 1% hits; AID 504660, 2011; in the data active means activation above about 30%; further: 0% is about no effect
Target sequence (P21728 whole entry, looked up): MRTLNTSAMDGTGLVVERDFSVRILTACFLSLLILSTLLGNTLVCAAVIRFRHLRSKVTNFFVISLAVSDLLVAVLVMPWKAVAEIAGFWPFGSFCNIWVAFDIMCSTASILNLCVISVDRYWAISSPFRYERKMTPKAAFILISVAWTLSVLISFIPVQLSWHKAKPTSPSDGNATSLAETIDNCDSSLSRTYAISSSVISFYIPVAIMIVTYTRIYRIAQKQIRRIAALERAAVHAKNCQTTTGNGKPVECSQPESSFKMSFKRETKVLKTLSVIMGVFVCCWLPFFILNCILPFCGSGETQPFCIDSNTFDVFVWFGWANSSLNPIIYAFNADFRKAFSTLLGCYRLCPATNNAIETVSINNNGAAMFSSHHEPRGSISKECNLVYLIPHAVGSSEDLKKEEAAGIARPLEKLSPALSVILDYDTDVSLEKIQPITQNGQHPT
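Inducible HEK293 T-REx D1 cells, force-coupled to calcium signalling, were plated at 4000 cells/well with tetracycline and held overnight at 30 C. After no-wash calcium dye loading, compound-evoked calcium rise over 180 s flagged agonists.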
D3 antag: qHTS of D3 Dopamine Receptor Antagonist: qHTS | D(3) dopamine receptor (Homo sapiens), P35462 | D3R cells, DiscoveRx beta-arrestin luminescence, antagonist mode; stronger effect = lower value | max response, negative = inhibition, % | 360,000 compounds, 2.5% hits | AID 652054, 2013; in the data active means max response below about -50%; inconclusive means no clear call, values can overlap the other calls; further: on the % scale 0 is the no-effect control and ±100 the full control effect
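Cells expressing the human receptor were seeded at 1500 cells/well, incubated overnight at 37 degrees C in 5% CO2, then exposed to library compounds with dopamine controls for 90 minutes at 37 degrees C before luminescent detection.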
D3 ag: qHTS of D3 Dopamine Receptor Agonist: qHTS; D(3) dopamine receptor (Homo sapiens), P35462; D3R DiscoveRx beta-arrestin cells, luminescence, 90 min; max activation, %; AID 652048, 2013; 410,000 compounds, 0.58% hits; in the data active means max activation above about 30%; further: 0% is about no effect
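Agonist mode: compounds and dopamine controls were applied to plated cells for 90 min at 37 degrees C after an overnight attachment at 1500 cells/well. Luminescent read-out followed 30 - 60 minutes at room temperature with DiscoveRx detection reagent.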
D1 antagonist: Antagonist of Human D 1 Dopamine Receptor: qHTS; HEK293 TREx D1 cells, calcium flux, dopamine EC80; stronger effect = lower value; activity change, negative = inhibition, % at 10 µM; 360,000 compounds, 3.2% hits; in the data active means activity change below about -30%; further: on the % scale 0 is the no-effect control and ±100 the full control effect
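Tetracycline-induced HEK293 T-REx cells with force-coupled D1 receptor were loaded with a no-wash calcium dye. Compound was added after a 10 s baseline and read kinetically for 180 s; EC80 dopamine was then added and calcium flux followed another 180 s.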
D1 potentiator: Potentiators of Human D1 Dopamine Receptor: qHTS; D(1A) dopamine receptor (Homo sapiens), P21728; HEK293 TREx D1 cells, calcium flux, dopamine EC20 potentiation; potentiation, % at 10 µM; 360,000 compounds, 0.036% hits; AID 504651, 2011; in the data active means potentiation above about 30%; further: 0% is about no effect
* hit, by the source's call; ? = inconclusive; nt = not tested or not shown.

SMILES	D1 ag	D3 antag	D3 ag	D1 antagonist	D1 potentiator
CCNc1ncnc2c1cnn2C1CCCO1 (stereo not drawn)	nt	-1	-3	nt	nt
C[C@@H]1CN([C@@H](C)CO)C(=O)CCCn2nncc2CO[C@@H]1CN(C)S(=O)(=O)c1cn(C)cn1	nt	3	3	nt	nt
CCCC(c1nnnn1C1CCCCC1)N1CCN(c2ncccn2)CC1 (stereo not drawn)	-1	?	-3	8	1
Cc1cn2c(N)c(/C=C3\C=Nc4ccccc43)c(=O)nc2s1	2	-25	-4	2	1
COc1cccc(/C=C/C(=O)OCC(=O)NCC2CCCO2)c1OC (stereo not drawn)	5	10	3	-34*	5
CC(C)(C)SCCNC(=O)/C=C/c1cccc([N+](=O)[O-])c1	6	-14	-5	2	-1
COC(=O)c1ccc(CNC(=O)COC(=O)CCC(=O)c2ccc(F)cc2)cc1	nt	6	4	nt	nt
COCCCNC(=O)c1sc2nc(C)c(C(=O)Nc3ccc(C)cc3C)c(-c3ccccc3Cl)c2c1N	1	nt	5	-32*	-1
CCOc1cc(CNCCc2ccccc2)ccc1OCC(=O)NC(C)(C)C	122*	0	-8	-4	-3
CCc1ccc2oc(C(=O)NCC(c3ccc(Cl)cc3)N3CCOCC3)c(C)c2c1 (stereo not drawn)	1	nt	8	4	1
CCc1cccc(NC(c2nnc(-c3ccccc3)o2)c2ccc(F)cc2Cl)c1 (stereo not drawn)	0	nt	-9	16	-5
CC(=O)Nc1cc(-c2ccc(CO)cc2)cn2c(-c3ccc(F)cc3)cnc12	nt	-50*	-5	nt	nt
O=C(CCc1ccc(O)c(O)c1)NNC(=S)Nc1ccc(Br)cc1Cl	8	?	37*	-23	-8
CCCCNc1c(-c2ccc(OC)c(SC(C)CC)c2)nc2cnccn12 (stereo not drawn)	nt	79	53*	nt	nt
N#Cc1ccc(CN(Nc2ccccc2)c2ccccc2)cc1	nt	-15	-6	nt	nt
O=C(COc1ccccc1-c1nc(-c2ccccc2)no1)Nc1ccc([N+](=O)[O-])cc1	0	nt	6	-13	0
CN(CC(=O)Nc1ccc(Cl)cc1)C(=O)c1cccc(S(=O)(=O)N2CCN(Cc3ccccc3)CC2)c1	3	-5	2	-31*	-13
CCCCSC1=N/C(=C/c2ccsc2)C(=O)N1c1ccccc1	16	6	8	-45*	-13
C[C@H](NC(=O)[C@@H]1CCCN1C(=O)[C@@H]1CCCN1C(=O)c1cccc2ccccc12)c1ccccc1	nt	5	2	nt	nt
CN(C)C(CNC(=O)c1cccc(S(=O)(=O)N2CCN(c3ccc(F)cc3)CC2)c1)c1ccccc1 (stereo not drawn)	nt	-81*	-16	nt	nt
CCN(CCCNC(=O)c1cc2c(-c3cccc(OC)c3)nn(C)c2s1)Cc1ccccc1	4	-54*	-20	1	-10
Cn1c(C(=O)NCCCN2CCN(c3ccc(F)cc3)CC2)cc2c(=O)n(C)c3ccccc3c21	nt	-84*	-14	nt	nt
COc1cccc(NC(=O)Cn2c(=O)c3c(ncn3Cc3ccccc3)n(Cc3ccccc3)c2=O)c1	8	-19	-9	9	0
CC(C)(C)c1nnc(NS(=O)(=O)c2cc(Cl)ccc2Cl)s1	2	-11	4	10	-8
CCOC(=O)CSC1=C(C#N)C(c2ccccc2)C(C(C)=O)=C(C)N1 (stereo not drawn)	0	-10	5	-31*	1
SMILES	D1 ag	D3 antag	D3 ag	D1 antagonist	D1 potentiator
CC(=O)N1CCN(C(=O)c2cccc(S(=O)(=O)N3CCN(c4ccc(F)cc4)CC3)c2)CC1	53*	8	2	0	-8
Cc1ccc(CCNC(=O)c2cn(C)c3ccc(S(=O)(=O)N4CCCCC4)cc3c2=O)cc1	0	nt	-5	12	-2
CN[C@@H]1[C@@H](O[C@H]2O[C@H](CO)[C@@H](N)[C@H](O)[C@H]2O)O[C@H]2C[C@@H](N)[C@@H](O[C@H]3[C@H](O)[C@@H](O)[C@H](N)C[C@@H]3N)O[C@@H]2[C@@H]1O	nt	nt	5	nt	nt
N#C/C(=C1\SCC(c2ccccc2Cl)S1)n1ccnc1 (stereo not drawn)	nt	nt	10	nt	nt
COC/C=C/C1=CC(=O)C[C@H](c2ccc3c(c2)OCO3)C1	0	5	2	nt	-4
COc1ccc(C)cc1NC(=O)c1ccccc1NS(=O)(=O)c1ccc(Cl)s1	24	1	-4	-31*	-4
Cc1cc(C)c(OCCOCCN2CCCC2)c(C)c1	nt	1	-10	nt	nt
O=C(NCCOc1ccccc1Cl)C(=O)NCCOc1ccccc1Cl	5	-5	3	-5	-1
S=c1[nH]nc(-c2ccccc2)n1C1C=CCCC1 (stereo not drawn)	2	-55*	-3	0	-3
CCC(=O)N1CCCC(C(=O)Nc2ccc3cn[nH]c3c2)CC1 (stereo not drawn)	nt	2	7	nt	nt
CC(CN(C)C)CN1c2ccccc2S(=O)(=O)c2ccccc21 (stereo not drawn)	nt	nt	-11	nt	nt
COc1cccc(OCc2cc(C(=O)N(Cc3ccccc3)CC3CC3)no2)c1	48*	17	0	0	-6
CC1CCc2nc(/C(C#N)=C/c3ccncc3)sc2C1 (stereo not drawn)	-1	9	11	0	-3
CC(C)(C)c1nn(-c2ccccc2)c2[nH]c(=O)c(CNc3ccc4c(c3)OCCO4)cc12	1	-75*	-46	1	-6
COc1ccc(-c2nc3c(C#N)c[nH]n3c2NC2CCCC2)cc1	-2	nt	50*	-2	-1
O=C(O)c1ccc2c(c1)C(=O)N([C@@H](Cc1ccc(O)cc1)C(=O)O)C2=O	2	nt	nt	27	-3
Cc1cc(Br)ccc1NC(=O)C1CCN(S(=O)(=O)c2ccc(Br)s2)CC1	4	nt	0	1	1
CCc1ccc(NC(=O)CCS(=O)(=O)c2ccc3c(c2)oc(=O)n3C)cc1	-1	nt	5	-37*	-6
CN(C)CCNc1ncnc2oc(-c3ccccc3)c(-c3ccccc3)c12	2	-61*	-15	-4	-5
O=C(Nc1cccc(Br)c1)c1ccc(CN2CCc3ccccc3C2)cc1	6	-56*	-16	-2	-5
CC(=O)c1c(C)oc2c1cc(NS(=O)(=O)c1ccc(Br)cc1)c1ccccc12	5	nt	-10	-32*	2
COc1ccc(C(CNC(=O)CCOc2ccccc2)N(C)C)cc1 (stereo not drawn)	2	-76*	-52	-23	-2
COc1ccccc1N=Nc1nc(-c2ccccc2)c(-c2ccccc2)[nH]1	4	-75*	-30	-21	-2
CCCCn1c(N)c(N(C)C(=O)CCCn2c(=O)oc3ccccc32)c(=O)[nH]c1=O	nt	0	-5	nt	nt
COc1ccc(-c2cc(C(=O)OC3CCOC3=O)c3ccccc3n2)cc1 (stereo not drawn)	2	-1	-5	-32*	-5
COc1cc(C#N)c(NC(=S)N2CCN(C(=O)c3ccco3)CC2)cc1OC	nt	2	11	nt	nt
